This is part of a sample that, as a whole, favours compounds with a hit. Of some 83,000 tested, about 20% had one in any assay.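 How to read the values: 0–100, growth inhibition (40 = 60% inhibited); 0, no net growth; -100 to 0, cell death (-40 = 40% of starting cells died; -100 = all dead).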 Values without a mark were called inactive. Activity calls are given as the source filed them. Rule for the calls: active = growth percent below 10; inactive = the rest.
Legend:
Experiment in all cases: NCI-60 one-dose screen, 48 h (100 = growth as untreated, 0 = no growth, -100 = all killed)
[1] = tested on: EKVX NSCLC; details: 10 µM unless noted
[2] = tested on: SN12C renal; details: 10 µM unless noted
[3] = tested on: UO-31 renal; details: 10 µM unless noted
[4] = tested on: TK-10 renal; details: 10 µM unless noted
[5] = tested on: ACHN renal; details: 10 µM unless noted
[6] = tested on: CAKI-1 renal; details: 10 µM unless noted
[7] = tested on: CCRF-CEM leukemia; details: 10 µM unless noted
[8] = tested on: MOLT-4 leukemia; details: 10 µM unless noted
[9] = tested on: SR leukemia; details: 10 µM unless noted
[10] = tested on: RPMI-8226 leukemia; details: 10 µM unless noted
[11] = tested on: OVCAR-8 ovarian; details: 10 µM unless noted
[12] = tested on: OVCAR-5 ovarian; details: 10 µM unless noted
[13] = tested on: OVCAR-4 ovarian; details: 10 µM unless noted
[14] = tested on: SK-OV-3 ovarian; details: 10 µM unless noted
[15] = tested on: IGROV1 ovarian; details: 10 µM unless noted
[16] = tested on: OVCAR-3 ovarian; details: 10 µM unless noted
[17] = tested on: HS 578T breast; details: 10 µM
[18] = tested on: NCI/ADR-RES ovarian; details: 10 µM unless noted
[19] = tested on: A498 renal; details: 10 µM unless noted

Row | Compound | growth [1] | growth [2] | growth [3] | growth [4] | growth [5] | growth [6] [%] | growth [7] | growth [8] | growth [9] | growth [10] | growth [11] | growth [12] | growth [13] | growth [14] | growth [15] | growth [16] | growth [17] [%] | growth [18] | growth [19]
1 | Cc1nn(-c2nc3ccccc3[nH]2)c2c1C(c1ccc(OCc3ccc(F)cc3)cc1)CC(=O)N2 (stereo not drawn) | 81.7% | 55.4% | 36.9% | 56.1% | 48.2% | 66.2 | 52.8% | 7.48% (active) | 67.5% | 76.3% | 54% | 98.5% | 98.4% | 49.1% | 54.6% | 51% | 39 | 65.9% | –
2 | CC1(/C=N/NC(N)=S)NC(=O)NC1=O (stereo not drawn) | 99.1% | 95.5% | 96.5% | 96.5% | 108% | 96.7 | 100% | 82% | 94.8% | 104% | 97.7% | 102% | 109% | 86.9% | 111% | 109% | 97 | 111% | –
3 | CCCCN1CCCC[C@@H]1C(=O)N[C@H](C(=O)N(C)[C@H](CCc1nc(C(=O)N[C@@H](Cc2ccccc2)C[C@H](C)C(=O)OC)cs1)C(C)C)C(C)C | 65.8% | 82.2% | 52.3% | 102% | 59.7% | – | 38.8% | 35.2% | 7.34% (active) | 7.01% (active) | 82.6% | 95.1% | 61.3% | 75.4% | 50.3% | 65.2% | 90 | 65.4% | 61.2%
4 | COc1cc2cc(NCc3ccc(F)cc3)nc(C)c2cc1OC | 78.7% | 51% | 49.6% | 46.7% | 60.4% | – | 41.9% | 35.2% | 22.2% | 14.2% | 51% | 53.4% | 96.7% | 75.3% | 59.1% | 68.2% | 75.8 | 44.4% | 27.4%
5 | COc1ccc2c(c1)cn1c3ccc(O)cc3nc(N)c21 | 41% | 34.6% | 15.6% | 25.2% | 27.4% | 26.9 | 23% | – | 3.65% (active) | 25.4% | 28.1% | 38.3% | 37.7% | 5.03% (active) | 17.4% | 43% | – | -0.794% (active) | 38.6%
6 | CCCCOc1nc2cc(Cl)ccc2cc1/C=C/c1cc(/C=C/c2cc3ccc(Cl)cc3nc2OCCCC)n(-c2ccccc2)n1 | 113% | 94% | 89.9% | 91.4% | 75.6% | 78.5 | 98.9% | – | 73% | 111% | 77.8% | 107% | 111% | 51.5% | 89.3% | 103% | – | 93.2% | 97.9%
7 | C[N+](C)(CCOC(c1ccccc1)c1ccccc1)CC(=O)OCc1ccccc1 | 101% | 105% | 86.9% | 96% | 111% | – | 122% | 116% | 115% | 111% | 106% | 103% | 93.5% | 106% | 106% | 103% | 108 | 105% | 114%
8 | COc1cc2ncnc(Oc3cccc(NC(=O)Nc4cc(C(C)(C)C(F)(F)F)on4)c3)c2cc1OC | 26.1% | 21.1% | -0.0562% (active) | -7.18% (active) | 3.9% (active) | – | 39.7% | 13.3% | 28.5% | 30.6% | 25.1% | 12.8% | 36.3% | -26.5% (active) | -11.1% (active) | 50.4% | – | 23.9% | -24.9% (active)
9 | CCN(CC)C(=O)C[N+](C)(C)CCOC(c1ccccc1)c1ccccc1 | 100% | 106% | 93.4% | 98.2% | 111% | – | 112% | 103% | 108% | 114% | 110% | 100% | 89.5% | 107% | 102% | 103% | 112 | 99.1% | 114%
10 | CCN(CC)CCOc1ccc(/C(=C(\C)c2ccc(Cl)cc2)c2ccc(Cl)cc2)cc1 | 88.6% | 76.5% | 64.8% | 87.6% | 94.5% | – | 43.1% | 50.7% | 0.594% (active) | 14.5% | 82.7% | 80.2% | 78.8% | 103% | 80% | 83% | 77.5 | 81.5% | 79.6%
11 | COc1ccc(C(=O)c2cc(OC)c(OC)c(OC)c2)cc1/C=C/C(=O)c1ccc(F)cc1 | 90.1% | 64.7% | 56.3% | 82.9% | -70.3% (active) | 81.5 | 2.64% (active) | – | 3.26% (active) | 23.3% | 53.3% | 1.82% (active) | 77.8% | – | 91.7% | 61.4% | 98 | 31.1% | 80.9%
12 | COc1ccc2c(c1OC)C(=O)O[C@@H]2[C@H]1c2c(c(C#CC#Cc3ccc(F)c(F)c3)c3c(c2OC)OCO3)CCN1C | 90.3% | 100% | 70.5% | 95.3% | 95% | 86.6 | 101% | 89% | 60.2% | 67.3% | 87.9% | 96.5% | 99.9% | 76% | 90.1% | 104% | 101 | 89.3% | –
13 | CC(C)=CCc1cc2c(cc1O)C1=C(C(=O)C3=C(C1=O)S(=O)(=O)CCN3)C(C=C(C)C)O2 (stereo not drawn) | -26.1% (active) | -36.7% (active) | -2.94% (active) | 7.58% (active) | -22.1% (active) | – | 1.85% (active) | -38.2% (active) | 2.02% (active) | 9.78% (active) | -5.83% (active) | -72.4% (active) | -98.2% (active) | -3.23% (active) | -30.6% (active) | 0.0791% (active) | 11.1 | 73.8% | -70% (active)
14 | COC(=O)[C@]12CC[C@@H](C)[C@H](C)[C@@H]1C1=CC[C@@H]3[C@@]4(C)C(C#N)=CC(C)=C4CC[C@@]3(C)[C@]1(C)CC2 | 92.8% | 93.3% | 84.8% | 99.2% | 79% | 76.8 | 16% | 78.8% | 68% | 76.7% | 103% | 91.9% | 88.3% | 99.3% | 106% | 88.9% | 97.5 | 89.2% | –
15 | O=C(NOCCO)c1ccc2cncn2c1Nc1ccc(I)cc1F | 54.6% | 68.1% | 37.2% | 57.2% | 59.9% | 41 | 77.1% | – | 56.9% | 72.8% | 58.6% | 19.3% | 70.8% | – | 26.2% | 102% | – | 71.8% | -11% (active)
16 | Cc1nn(-c2ccccc2)c2c1N=c1s/c(=C\c3cn(-c4ccccc4)nc3-c3ccc(Cl)cc3)c(=O)n1C(C)N2 (stereo not drawn) | 84.8% | 91.5% | 70.1% | 152% | 83.7% | 83.6 | 110% | – | 123% | 49% | – | 101% | 93.2% | 102% | – | 109% | 87.8 | 97.8% | 123%
17 | N#CC1(C#N)C(c2cccs2)NC(c2cccs2)C1(C#N)C#N (stereo not drawn) | 94% | 105% | 71.4% | 114% | 102% | – | 100% | 95.3% | 110% | 107% | 101% | 109% | 92.7% | 99.1% | 101% | 98.1% | 104 | 97.6% | 116%

— PubChem BioAssay (NCI)
